PubChem BioAssay (NCI)
Compounds without any hit were thinned out: in the full panel of roughly 83,000, 20% have a hit.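 The test compound was applied at a single concentration to cells in 96-well plates for 48 hours, and percent growth was recorded.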 Values without a mark were called inactive. Active and inactive are the calls of the source. How the source made its calls: active means growth percent below 10; inactive means the rest.

Key:
Experiment in all cases: NCI-60 one-dose screen, 48 h (100 = growth as untreated, 0 = no growth, -100 = all killed)
SK-MEL-2 melanoma = conditions: 10 µM unless noted
SN12C renal = conditions: 10 µM unless noted
UO-31 renal = conditions: 10 µM unless noted
TK-10 renal = conditions: 10 µM unless noted
ACHN renal = conditions: 10 µM unless noted
A498 renal = conditions: 10 µM
CCRF-CEM leukemia = conditions: 10 µM unless noted
MOLT-4 leukemia = conditions: 10 µM unless noted
SR leukemia = conditions: 10 µM unless noted
RPMI-8226 leukemia = conditions: 10 µM unless noted
OVCAR-8 ovarian = conditions: 10 µM unless noted
OVCAR-5 ovarian = conditions: 10 µM unless noted
OVCAR-4 ovarian = conditions: 10 µM unless noted
SK-OV-3 ovarian = conditions: 10 µM unless noted
IGROV1 ovarian = conditions: 10 µM unless noted
OVCAR-3 ovarian = conditions: 10 µM unless noted
EKVX NSCLC = conditions: 10 µM unless noted
CAKI-1 renal = conditions: 10 µM unless noted
HL-60(TB) leukemia = conditions: 10 µM unless noted
HS 578T breast = conditions: 10 µM unless noted

| Structure (SMILES) | growth (SK-MEL-2 melanoma) | growth (SN12C renal) | growth (UO-31 renal) | growth (TK-10 renal) | growth (ACHN renal) | growth (A498 renal) | growth (CCRF-CEM leukemia) | growth (MOLT-4 leukemia) | growth (SR leukemia) | growth (RPMI-8226 leukemia) | growth (OVCAR-8 ovarian) | growth (OVCAR-5 ovarian) | growth (OVCAR-4 ovarian) | growth (SK-OV-3 ovarian) | growth (IGROV1 ovarian) | growth (OVCAR-3 ovarian) | growth (EKVX NSCLC) | growth (CAKI-1 renal) | growth (HL-60(TB) leukemia) | growth (HS 578T breast) |
| --- | --- | --- | --- | --- | --- | --- | --- | --- | --- | --- | --- | --- | --- | --- | --- | --- | --- | --- | --- | --- |
| CCCCCC1(CCBr)C(=O)NC(=O)NC1=O | 105% | 107% | 86.7% | 111% | 102% | 88.4% | 102% | 104% | 94.7% | 97.5% | 97.3% | 96.6% | 111% | 99.1% | 112% | 104% |  |  |  |  |
| Cn1cc(C2=C(c3cn(C4CCN(Cc5ccccn5)CC4)c4ccccc34)C(=O)NC2=O)c2ccccc21 |  | 81.1% | 48.4% | 56.3% | 63.8% | 88.1% | 112% | 85.7% | 7.89% (active) | 107% | 78.8% | 31.2% | 76.8% | 83.5% | 33.9% | 90.3% | 83.4% | 50.8% | 39.8% |  |
| COc1ccc(-n2c(C)nc3cc(OC)c(OC)cc3c2=O)cc1OC |  | 105% | 94.4% | 102% | 109% | 95.8% | 98.1% | 97.2% | 95.5% | 104% | 102% | 104% | 101% | 102% | 102% | 106% | 108% | 97.3% | 100% | 101% |
| CN(C)C(=O)Oc1ccc(Br)cc1 |  | 106% | 85.1% | 99.8% | 109% | 117% | 89.7% | 102% | 100% | 106% | 106% | 106% | 97.7% | 95.8% | 96.7% | 106% |  | 95.5% | 102% | 115% |
